PubChem BioAssay AID463115 (University of Pittsburgh Molecular Library Screening Center, 2010)
Screen size: about 220,000 compounds; about 130 (0.059%) were called active. The full list was thinned out, with actives kept by preference. Unmarked numbers belong to inactive results. Cut-off read from the data, not from the text of the source: active = inhibition above about 25%; inactive = the rest.

Biological target: Furin (Homo sapiens) (UniProt P09958)
Test: human furin inhibitors, primary screen, biochemical, fluorescence intensity (AID 463115)
Settings: purified furin, fluorogenic substrate cleavage, stronger effect = higher value; at 30 µM unless noted

Furin (Homo sapiens), sequence (P09958 108-714 limits assumed): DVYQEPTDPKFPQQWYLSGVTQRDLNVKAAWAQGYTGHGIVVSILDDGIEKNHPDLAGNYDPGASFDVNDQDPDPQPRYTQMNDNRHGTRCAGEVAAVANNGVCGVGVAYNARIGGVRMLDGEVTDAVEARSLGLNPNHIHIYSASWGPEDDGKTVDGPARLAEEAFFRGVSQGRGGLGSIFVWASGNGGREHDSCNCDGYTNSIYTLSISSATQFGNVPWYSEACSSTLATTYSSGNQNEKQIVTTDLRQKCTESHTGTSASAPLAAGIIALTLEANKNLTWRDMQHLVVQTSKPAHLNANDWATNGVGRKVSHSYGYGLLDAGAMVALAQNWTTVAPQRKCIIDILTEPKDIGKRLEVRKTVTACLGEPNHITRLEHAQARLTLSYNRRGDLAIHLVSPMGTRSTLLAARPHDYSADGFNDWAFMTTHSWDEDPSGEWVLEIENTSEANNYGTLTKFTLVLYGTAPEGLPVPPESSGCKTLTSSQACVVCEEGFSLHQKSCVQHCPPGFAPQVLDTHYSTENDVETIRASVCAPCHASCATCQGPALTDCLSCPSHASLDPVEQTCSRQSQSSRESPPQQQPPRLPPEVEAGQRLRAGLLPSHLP

| SMILES | inhibition |
| --- | --- |
| Cc1ccc(-n2c(SCC(=O)N/N=C/C=C/c3ccccc3[N+](=O)[O-])nc3ccccc3c2=O)cc1 | -14.5% |
| COc1ccc([N+](=O)[O-])cc1NC(=O)COC(=O)/C=C/c1ccco1 | -30.9% |
| CCOCN(C(=O)Cn1c(C(C)O)nc2ccccc21)c1c(C)cccc1CC (centres undefined) | -22.3% [at 20 µM] |
| CC(C)(C)NC(=O)c1cccc(NC(=O)Cc2ccc(Br)cc2)c1 | -14.8% |
| Cc1ccc(C2(C(F)(F)F)N=C3Sc4cc(C)cc(C)c4N3C(=O)N2)cc1 (centres undefined) | -11.5% [at 20 µM] |
| Cc1c(Br)cc(C(=O)N2CCCCCC2)c(C)c1C | -19.1% [at 20 µM] |
| Cn1c(CCCOc2ccc(Cl)cc2Cl)n[nH]c1=S | -27% |
| CSc1ccc(C(=O)C2CCCN(C(=O)c3ccc(C)nc3)C2)cc1 (centres undefined) | -11.4% |
| O=C(CC1SCCNC1=O)Nc1ccc(Cl)c(Cl)c1 (centres undefined) | -21.8% |
| Fc1ccccc1OCCCCn1cncn1 | -28.7% [at 20 µM] |
| CCCC1OC23CCCCC2C(C#N)(C#N)C1(C#N)C(=N)O3 (centres undefined) | -12.5% |
| C=C(C)C(=O)O[C@H]1C/C(C)=C\C(=O)/C=C(\C)[C@H](O)[C@@H]2OC(=O)C(=C)[C@@H]21 | -5.36% |
| O=c1[nH][nH]c(C(F)(F)F)c1C=NCc1ccccc1Cl | -7.43% [at 20 µM] |
| CCC(CC)c1nnc(NC(=O)c2nn(C)c(=O)c3ccccc23)s1 | -10.6% |
| Cc1cc(Nc2ccc(N3CCOCC3)cc2)c2cccc(C)c2n1 | 3.96% |
| C=CCC(CC=C)(C(N)=O)c1ccccc1 | -29.7% |
| CN(C)c1ccc(/C=N/NC(=O)C(O)c2ccc(Br)cc2)cc1 (centres undefined) | -19% |
| COc1cc(OC)c(C(=O)OC(C)C(=O)Nc2cc(C(F)(F)F)ccc2Cl)cc1OC (centres undefined) | -12.3% |
| CCC1C=C(c2ccccc2)C=CN=C1N(CC)CC (centres undefined) | -18.4% |
| CC(C)(O)C#Cc1ncc(C(F)(F)F)cc1Cl | -28.4% |

| SMILES | inhibition |
| --- | --- |
| O=C1CCCC(O)=C1C=NCCc1ccccc1 | -20.8% |
| CCc1ccc(NC(=O)CC2C(=O)NCCN2C(=S)Nc2ccccc2)cc1 (centres undefined) | -22.7% |
| CCC(=O)Nc1nc2ccccc2n1Cc1ccccc1C | -19.3% |
| CCN=C1S/C(=C\c2cc(Br)ccc2OCC(=O)OCC)C(=O)N1CC | -4.2% |
| O=C(Nc1nccs1)C1CCN(S(=O)(=O)c2ccc(Cl)c(C(F)(F)F)c2)CC1 | -14.1% [at 20 µM] |
| CC1CN(S(=O)(=O)c2ccc(C(=O)NN3CCN(C)CC3)cc2)CC(C)O1 (centres undefined) | -23.8% |
| COc1cccc(OCc2cc(/C=N/NC(=O)c3nc(Cl)c(Cl)c(N)c3Cl)ccc2OC)c1 | -20.2% [at 20 µM] |
| CCC(=O)N(Cc1cc2ccccc2[nH]c1=O)c1ccc(OC)cc1 | -11.6% |
| Cc1cc(C(=O)N2CCC(C(=O)O)CC2)c(C(F)(F)F)o1 | -9.96% |
| O=C1N=C(N2CCc3ccccc3C2)S/C1=C\c1ccc(O)cc1 | -5.76% |
| O=S(=O)(NCC1CCCO1)c1cnc(Cl)c(Cl)c1 (centres undefined) | -12.9% |
| C=Cn1c(C(=O)O)ccc1-c1ccc(OC)cc1 | -9.46% |
| COc1cc([C@H](Cc2ccccc2)NC(C)=O)oc(=O)c1 | -28.7% |
| Cc1ccc(NC(=S)N(CCN(C)C)Cc2cccs2)cc1C | -9.92% |
| COc1ccc(O)c(C=Nc2cc(C)on2)c1 | -25.7% |
| CCOC(=O)Cn1c(=O)oc2cc(S(=O)(=O)NCC3CCCO3)ccc21 (centres undefined) | -8.46% |
| CCOc1ccc(N2C(=O)/C(=C/c3ccc(C)o3)N(C)C2=S)cc1 | 3.15% |
| CCCOn1c(-n2nc(C)cc2C)nc2ccccc2c1=O | -1.39% [at 20 µM] |
| O=C(/C=C/NNC(=O)c1cccc(Br)c1)c1ccccc1 | 0.209% [at 20 µM] |
| OCCC1CN(Cc2cccn2-c2nccs2)CCN1CCc1ccccc1 (centres undefined) | -12.8% |

| SMILES | inhibition |
| --- | --- |
| Cc1nc2ccccn2c1C(=O)NN=C1CCN(C)CC1 | -16.6% |
| O=C(/C=C/c1ccc(Cl)cc1)Nc1ccc(Br)cn1 | -19.6% |
| CCCNS(=O)(=O)c1ccc(CCC(=O)N2CCCC2)cc1 | -15.5% |
| Cn1c(=O)n(C)c2cc(NS(=O)(=O)c3ccc(F)cc3)ccc21 | -20.7% |
| CCC(=O)NC(Nc1nc2ccc(C)cc2s1)(C(=O)OC)C(F)(F)F (centres undefined) | -11.3% [at 20 µM] |
| O=C(O)/C(=C/c1cccnc1)NC(=O)c1ccccc1 | -17.1% |
| CC(CC(=O)O)CC(=O)NNC(=O)c1cccc(Br)c1 (centres undefined) | 4.22% |
| C=CCOc1ccc(/C=N/NC(=O)C(C)Sc2ccccn2)cc1OCC (centres undefined) | -21.6% |
| COC(=O)CCc1sc(Nc2ccc(Br)cc2)nc1-c1ccc(OC)cc1 | -10.8% |
| O=C(NNc1cc(Cl)ccc1Cl)c1cccnc1Cl | -21.6% |
| Fc1ccc(COc2cccc(-c3n[nH]c(=S)o3)c2)cc1 | -11.9% |
| NNC(=O)c1cnn(-c2ccccc2)c1C(F)(F)F | -29% |
| O=C(O)CC/C(=N\NC(=O)c1ccc(F)cc1)c1ccc(Br)cc1 | -17.1% |
| O=C(c1ccc(OC2CCN(C(=O)c3cccnc3)CC2)cc1)N1CCCCCC1 | -20.3% |
| CCN(C(=O)CSc1nnc2ccccn12)C1CCS(=O)(=O)C1 (centres undefined) | -27.8% |
| C[n+]1ccc(/C=C/c2c[nH]c3ccccc23)cc1 | 3.06% |
| CC(C)NC(=O)C(=O)N/N=C/c1ccco1 | -9.76% [at 20 µM] |
| Cc1ccc2nc(COc3ccc(N(C)S(=O)(=O)c4ccccc4)cc3)cc(=O)n2c1 | -21.2% |
| Cc1cc(N=CC2=C(O)CCCC2=O)no1 | 42.3% (active) |
